Test results: paper PMC9911399, “Two distinct binding modes provide the RNA-binding protein RbFox with extraordinary sequence specificity”
Changes are numbered by the printed parent chain; changes in the protein carry UniProt numbers. In all, about 16,000 sequences were measured (“ka relative to ugcaugu”: median about 0.096, highest 2% from about 0.35 on). What follows is part of a selection rich in the highest values, with near analogues and random picks from the rest.

T1: RBFOX1 RRM RbFoxmut (Fox-RRM*) (Homo sapiens, UniProt Q9NWB1 109-208, R118D;E147R;N151S;E152T)
T1 sequence: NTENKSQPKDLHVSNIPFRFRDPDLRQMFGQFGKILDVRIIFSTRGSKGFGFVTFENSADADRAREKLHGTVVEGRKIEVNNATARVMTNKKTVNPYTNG

B1: GCGAAUG (DNA:RNA)
RNA: GGGAGACCGGAAUUCAGAUUGUCCGCGAAUGUUAAAUCCCGUCGUAGCCACCA
DNA 1: CAATCTGAATTCCGGTCTCCC
DNA 2: TGGTGGCTACGACGGGATT
B2: GCGAACG (DNA:RNA)
RNA: B1 RNA with U30C
DNA 1: CAATCTGAATTCCGGTCTCCC
DNA 2: TGGTGGCTACGACGGGATT
B3: GAAUGUG (DNA:RNA)
RNA: B1 RNA with C26A, G27A, A28U, A29G
DNA 1: CAATCTGAATTCCGGTCTCCC
DNA 2: TGGTGGCTACGACGGGATT
B4: GAUUAAU (DNA:RNA)
RNA: B1 RNA with C26A, G27U, A28U, U30A, G31U
DNA 1: CAATCTGAATTCCGGTCTCCC
DNA 2: TGGTGGCTACGACGGGATT
B5: UUGCUUC (DNA:RNA)
RNA: B1 RNA with G25U, C26U, A28C, A29U, G31C
DNA 1: CAATCTGAATTCCGGTCTCCC
DNA 2: TGGTGGCTACGACGGGATT
B6: AGAGUCA (DNA:RNA)
RNA: GGGAGACCGGAAUUCAGAUUGUCCAGAGUCAUUAAAUCCCGUCGUAGCCACCA
DNA 1: CAATCTGAATTCCGGTCTCCC
DNA 2: TGGTGGCTACGACGGGATT
B7: UCCAGUA (DNA:RNA)
RNA: B1 RNA with G25U, G27C, A29G, G31A
DNA 1: CAATCTGAATTCCGGTCTCCC
DNA 2: TGGTGGCTACGACGGGATT
B8: GACCGUC (DNA:RNA)
RNA: B1 RNA with C26A, G27C, A28C, A29G, G31C
DNA 1: CAATCTGAATTCCGGTCTCCC
DNA 2: TGGTGGCTACGACGGGATT
B9: GAAUGUC (DNA:RNA)
RNA: B1 RNA with C26A, G27A, A28U, A29G, G31C
DNA 1: CAATCTGAATTCCGGTCTCCC
DNA 2: TGGTGGCTACGACGGGATT
B10: GAAAAUG (DNA:RNA)
RNA: B1 RNA with C26A, G27A
DNA 1: CAATCTGAATTCCGGTCTCCC
DNA 2: TGGTGGCTACGACGGGATT
B11: AAAGCCU (DNA:RNA)
RNA: B6 RNA with G26A, U29C, A31U
DNA 1: CAATCTGAATTCCGGTCTCCC
DNA 2: TGGTGGCTACGACGGGATT
B12: CUAUCCC (DNA:RNA)
RNA: B6 RNA with A25C, G26U, G28U, U29C, A31C
DNA 1: CAATCTGAATTCCGGTCTCCC
DNA 2: TGGTGGCTACGACGGGATT
B13: GAAGAAU (DNA:RNA)
RNA: B6 RNA with A25G, G26A, U29A, C30A, A31U
DNA 1: CAATCTGAATTCCGGTCTCCC
DNA 2: TGGTGGCTACGACGGGATT
B14: GGUUAUG (DNA:RNA)
RNA: B1 RNA with C26G, G27U, A28U
DNA 1: CAATCTGAATTCCGGTCTCCC
DNA 2: TGGTGGCTACGACGGGATT
B15: GUCCCGG (DNA:RNA)
RNA: B1 RNA with C26U, G27C, A28C, A29C, U30G
DNA 1: CAATCTGAATTCCGGTCTCCC
DNA 2: TGGTGGCTACGACGGGATT
B16: GGGGUUC (DNA:RNA)
RNA: B6 RNA with A25G, A27G, C30U, A31C
DNA 1: CAATCTGAATTCCGGTCTCCC
DNA 2: TGGTGGCTACGACGGGATT
B17: CGGUUCG (DNA:RNA)
RNA: B6 RNA with A25C, A27G, G28U, A31G
DNA 1: CAATCTGAATTCCGGTCTCCC
DNA 2: TGGTGGCTACGACGGGATT
B18: CGUUAUG (DNA:RNA)
RNA: B1 RNA with G25C, C26G, G27U, A28U
DNA 1: CAATCTGAATTCCGGTCTCCC
DNA 2: TGGTGGCTACGACGGGATT
B19: GGUUCGG (DNA:RNA)
RNA: B1 RNA with C26G, G27U, A28U, A29C, U30G
DNA 1: CAATCTGAATTCCGGTCTCCC
DNA 2: TGGTGGCTACGACGGGATT
B20: GGGUUCG (DNA:RNA)
RNA: B6 RNA with A25G, A27G, G28U, A31G
DNA 1: CAATCTGAATTCCGGTCTCCC
DNA 2: TGGTGGCTACGACGGGATT
B21: CGUUCGG (DNA:RNA)
RNA: B6 RNA with A25C, A27U, G28U, U29C, C30G, A31G
DNA 1: CAATCTGAATTCCGGTCTCCC
DNA 2: TGGTGGCTACGACGGGATT
B22: GUUCGGG (DNA:RNA)
RNA: B1 RNA with C26U, G27U, A28C, A29G, U30G
DNA 1: CAATCTGAATTCCGGTCTCCC
DNA 2: TGGTGGCTACGACGGGATT
B23: GUAAAAU (DNA:RNA)
RNA: B1 RNA with C26U, G27A, U30A, G31U
DNA 1: CAATCTGAATTCCGGTCTCCC
DNA 2: TGGTGGCTACGACGGGATT
B24: GGCCGCA (DNA:RNA)
RNA: B6 RNA with A25G, A27C, G28C, U29G
DNA 1: CAATCTGAATTCCGGTCTCCC
DNA 2: TGGTGGCTACGACGGGATT
B25: CCUGUUG (DNA:RNA)
RNA: B1 RNA with G25C, G27U, A28G, A29U
DNA 1: CAATCTGAATTCCGGTCTCCC
DNA 2: TGGTGGCTACGACGGGATT
B26: AGGGCAC (DNA:RNA)
RNA: B6 RNA with A27G, U29C, C30A, A31C
DNA 1: CAATCTGAATTCCGGTCTCCC
DNA 2: TGGTGGCTACGACGGGATT
B27: UAGCUUA (DNA:RNA)
RNA: B6 RNA with A25U, G26A, A27G, G28C, C30U
DNA 1: CAATCTGAATTCCGGTCTCCC
DNA 2: TGGTGGCTACGACGGGATT
B28: GUUAGGG (DNA:RNA)
RNA: B1 RNA with C26U, G27U, A29G, U30G
DNA 1: CAATCTGAATTCCGGTCTCCC
DNA 2: TGGTGGCTACGACGGGATT
B29: ACCGGAG (DNA:RNA)
RNA: B6 RNA with G26C, A27C, U29G, C30A, A31G
DNA 1: CAATCTGAATTCCGGTCTCCC
DNA 2: TGGTGGCTACGACGGGATT
B30: AAUUGGC (DNA:RNA)
RNA: B6 RNA with G26A, A27U, G28U, U29G, C30G, A31C
DNA 1: CAATCTGAATTCCGGTCTCCC
DNA 2: TGGTGGCTACGACGGGATT
B31: ACCACUC (DNA:RNA)
RNA: B1 RNA with G25A, G27C, A29C, G31C
DNA 1: CAATCTGAATTCCGGTCTCCC
DNA 2: TGGTGGCTACGACGGGATT

molecular target: T1, RBFOX1 RRM RbFoxmut (Fox-RRM*); assay: EMSA; HiTS-Eq, 1 nM pool, 10 min; buffer printed only for the single-RNA assays: 10 mM Tris pH 7.5, 150 mM NaCl, 3.4 mM EDTA, 0.001% NP-40, 30 C; settings: tags: His6 N-terminal (pET28a); label: 5' 32P
How it was run: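 Purified RbFox RRM, wild type or mutant, was incubated for 10 min in 50 µL with 1 nM of a 5′-radiolabelled RNA pool carrying 7 randomized nucleotides, whose flanks were annealed to DNA oligonucleotides, over a series of increasing protein concentrations. Unbound RNA was resolved on 8% native PAGE, cut out, reverse-transcribed, barcoded by PCR and sequenced on an Illumina HiSeq 2500. Relative association constants were derived from changes in read counts for each RNA species versus the control reaction and normalised to the cognate motif.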

| Binder | binding signal |
| --- | --- |
| B1 | 1.44 KA relative to UGCAUGU |
| B2 | 0.354 KA relative to UGCAUGU |
| B3 | 1.27 KA relative to UGCAUGU |
| B4 | 0.0998 KA relative to UGCAUGU |
| B5 | 0.157 KA relative to UGCAUGU |
| B6 | 0.106 KA relative to UGCAUGU |
| B7 | 0.135 KA relative to UGCAUGU |
| B8 | 0.0863 KA relative to UGCAUGU |
| B9 | 0.55 KA relative to UGCAUGU |
| B10 | 0.1 KA relative to UGCAUGU |
| B11 | 0.0705 KA relative to UGCAUGU |
| B12 | 0.0664 KA relative to UGCAUGU |
| B13 | 0.0873 KA relative to UGCAUGU |
| B14 | 0.585 KA relative to UGCAUGU |
| B15 | 0.0859 KA relative to UGCAUGU |
| B16 | 0.239 KA relative to UGCAUGU |

| Binder | binding signal |
| --- | --- |
| B17 | 0.371 KA relative to UGCAUGU |
| B18 | 0.269 KA relative to UGCAUGU |
| B19 | 0.126 KA relative to UGCAUGU |
| B20 | 0.4 KA relative to UGCAUGU |
| B21 | 0.115 KA relative to UGCAUGU |
| B22 | 0.0874 KA relative to UGCAUGU |
| B23 | 0.0936 KA relative to UGCAUGU |
| B24 | 0.107 KA relative to UGCAUGU |
| B25 | 0.136 KA relative to UGCAUGU |
| B26 | 0.0707 KA relative to UGCAUGU |
| B27 | 0.134 KA relative to UGCAUGU |
| B28 | 0.0712 KA relative to UGCAUGU |
| B29 | 0.0806 KA relative to UGCAUGU |
| B30 | 0.114 KA relative to UGCAUGU |
| B31 | 0.0459 KA relative to UGCAUGU |
